Screen size: about 5,500 compounds; about 2,000 (36%) were called active. Roughly 18% stayed inconclusive and do not appear here. No stated cut-off is given here; in the data, active means normalized growth mostly below about 0.91 (no sharp cut-off); inconclusive means no clear call, values can overlap the other calls; inactive means mostly above about 0.92. This is one part of the list.
Test: chemical genetic growth profiling, strain panel (AID 1159580);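 further: tested at 20 µM; growth read once vehicle control cultures reached saturation at 30 °C; 1 = growth at the plate median or of vehicle wells; lower values mean less growth of the strain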
Conditions: S. cerevisiae deletion strains, growth OD

Measured: normalized growth

CC(C)=CCOc1c2occc2cc2ccc(=O)oc12
active: locus YKL009W, strain mrt4, active compounds read low 0.844 | locus YKL068W, active compounds read low 0.898 | locus YKL085W, strain MDH1 (second series), active compounds read low 0.898 | locus YKL085W, strain MDH1, active compounds read low 0.898 | locus YKL160W, strain elf1, active compounds read low 0.898 | locus YKL190W, strain CNB1, active compounds read low 0.854 | locus YKR001C, strain vps1, active compounds read low 0.599 | locus YKR026C, strain gcn3, active compounds read low 0.905 | locus YKR091W, strain srl3, active compounds read low 0.929 | locus YLL001W, strain dnm1, active compounds read low 0.862 | locus YLL041C, strain sdh2, active compounds read low 0.919 | locus YLR027C, strain aat2, active compounds read low 0.893 | locus YLR039C, strain RIC1, active compounds read low 0.429 | locus YLR058C, strain SHM2, active compounds read low 0.748 | locus YLR102C, strain apc9, active compounds read low 0.843 | locus YLR221C, strain rsa3, active compounds read low 0.821 | locus YLR258W, strain gsy2, active compounds read low 0.908 | locus YLR262C, strain YPT6 (second series), active compounds read low 0.749 | locus YLR262C, strain YPT6, active compounds read low 0.448 | locus YLR268W, strain sec22, active compounds read low 0.695 | locus YLR320W, strain mms22, active compounds read low 0.652 | locus YLR330W, strain CHS5, active compounds read low 0.507 | locus YLR342W, strain FKS1 (second series), active compounds read low 0.416 | locus YLR342W, strain FKS1, active compounds read low 0.86 | locus YLR370C, strain arc18, active compounds read low 0.906 | locus YLR371W, strain rom2, active compounds read low 0.582 | locus YLR384C, strain iki3, active compounds read low 0.9 | locus YLR418C, strain cdc73, active compounds read low 0.28 | locus YML016C, strain PPZ1, active compounds read low 0.875 | locus YML032C, strain rad52, active compounds read low 0.676 | locus YML120C, strain ndi1, active compounds read low 0.875 | locus YML124C, strain tub3, active compounds read low 0.827 | locus YMR058W, strain fet3, active compounds read low 0.886 | locus YMR078C, strain ctf18, active compounds read low 0.781 | locus YMR125W, strain sto1, active compounds read low 0.826 | locus YMR129W, active compounds read low 0.921 | locus YMR205C, strain PFK2, active compounds read low 0.817 | locus YMR223W, strain ubp8, active compounds read low 0.736 | locus YMR307W, strain GAS1, active compounds read low 0.443 | locus YNL067W, strain RPL9B, active compounds read low 0.764 | locus YNL071W, strain lat1, active compounds read low 0.573 | locus YNL153C, strain GIM3, active compounds read low 0.73 | locus YNL233W, strain BNI4, active compounds read low 0.517 | locus YNL250W, strain rad50, active compounds read low 0.884 | locus YNL271C, strain bni1, active compounds read low 0.849 | locus YNL298W, strain CLA4, active compounds read low 0.823 | locus YNL307C, strain MCK1, active compounds read low 0.222 | locus YNL322C, strain KRE1 (second series), active compounds read low 0.904 | locus YNR049C, strain mso1, active compounds read low 0.914 | locus YNR052C, strain pop2, active compounds read low 0.877 | locus YOL006C, strain TOP1, active compounds read low 0.373 | locus YOL147C, strain pex11, active compounds read low 0.551 | locus YOR001W, strain rrp6, active compounds read low 0.89 | locus YOR069W, strain VPS5, active compounds read low 0.783 | locus YOR083W, strain WHI5, active compounds read low 0.86 | locus YOR136W, strain idh2, active compounds read low 0.851 | locus YOR144C, strain elg1, active compounds read low 0.717 | locus YOR184W, strain ser1, active compounds read low 0.459 | locus YOR270C, strain vph1, active compounds read low 0.592 | locus YOR290C, strain snf2, active compounds read low 0.787 | locus YOR316C, strain cot1, active compounds read low 0.86 | locus YPL051W, strain arl3, active compounds read low 0.908 | locus YPL055C, strain LGE1, active compounds read low 0.657 | locus YPL078C, strain atp4, active compounds read low 0.843 | locus YPL240C, strain hsp82, active compounds read low 0.912 | locus YPR119W, strain clb2, active compounds read low 0.837 | locus YPR141C, strain kar3, active compounds read low 0.869 | locus YPR163C, strain tif3, active compounds read low 0.34 | locus YPR167C, strain met16, active compounds read low 0.782 | strain wtn01, active compounds read low 0.708
inactive: locus YJR066W, strain TOR1, active compounds read low 0.891 | locus YLL026W, active compounds read low 0.931 | locus YLR113W, strain HOG1, active compounds read low 1.02 | locus YLR357W, strain rsc2, active compounds read low 0.871 | locus YMR231W, strain pep5, active compounds read low 0.936 | locus YNL183C, strain NPR1, active compounds read low 0.912 | locus YNL209W, strain ssb2, active compounds read low 0.936 | locus YNL248C, strain rpa49, active compounds read low 0.936 | locus YOL012C, strain htz1 0.448 | locus YOR061W, strain CKA2, active compounds read low 0.917 | locus YOR070C, strain gyp1, active compounds read low 0.93 | locus YOR080W, strain dia2, active compounds read low 0.921 | locus YOR106W, strain vam3, active compounds read low 0.881 | locus YOR231W, strain MKK1, active compounds read low 0.955 | locus YOR265W, strain rbl2, active compounds read low 0.93 | locus YPL106C, strain sse1, active compounds read low 0.941 | locus YPL256C, strain CLN2, active compounds read low 0.969
